For 21 compounds, Potency and activity change, negative = inhibition results are on record in PubChem BioAssay (NCATS).

The nature of experiment [1]: Primary qHTS for Huh7 cytotoxicity: counterscreen for inhibitors of MERS-S pseudotyped particle cell entry (AID 1479147). Note: potency is the fitted concentration of half-maximal effect. The note with it: outcome: dose series up to 57.1 µM unless noted.
A short description of experiment [2]: Primary qHTS for inhibitors of MERS-S pseudo-typed particle cell entry (AID 1479149). For activity change, negative = inhibition: % is set by controls: 0 for no effect and ±100 for the full control effect. Note: nearly all actives have a fitted effect of over 60% in size. Note: potency is the fitted concentration of half-maximal effect. The settings on record: outcome: dose series up to 57.1 µM unless noted. (qHTS replaces the single test concentration by a dilution series.)
Experiment [3] in a line: Primary qHTS for Vero E6 cytotoxicity: counterscreen for inhibitors of SARS-S pseudo-typed particle cell entry (AID 1479150). The settings on record: outcome: dose series up to 57.1 µM unless noted.
Experiment [4] in a line: Cytotoxicity counterscreen for inhibitors of SARS-CoV-2 cell entry (AID 1645845). Note: nearly all actives have a fitted effect of over 50% in size. Note: potency is the fitted concentration of half-maximal effect. The note with it: outcome: dose series up to 57.1 µM unless noted. The method, boiled down: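 HEK293-ACE2 cells (Expi293F stably expressing human ACE2) seeded overnight, then compound for 1 h plus 48 h at 37C. Viability as ATP content by luminescence; normalized to wells with cells and media-only wells.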
For orientation: Counterscreens check selectivity or assay interference.

Experiment [5] can be described thus: Primary qHTS to identify inhibitors of SARS-CoV-2 cell entry (AID 1645846). Note: nearly all actives have a fitted effect of over 45% in size. Note: potency is the fitted concentration of half-maximal effect. The note with it: SARS-CoV-2 pseudovirus cell entry assay, luminescence; activity change, negative = inhibition: at 57.1 µM (top of the series) unless noted. In short, it runs like this: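 Data are normalized to wells receiving SARS-CoV-2-S pseudoparticles and those given bald particles. Entry signal was luciferase luminescence in stable hACE2 Expi293F cells, 48 hr post-infection, after 1 hr compound pretreatment.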

The structures appear in SMILES notation. Results filed as inconclusive are left out. Activity calls are given as the source filed them. Calls come from the whole dose curve. Bridge positions count the residues as written; N and C are the ends. Peptide text beside a SMILES is read from it.

With `C[C@@H]1NC(=O)[C@@H]2CCCN2C(=O)[C@H](CC(N)=O)NC(=O)[C@@H]2CSSC[C@H](N)C(=O)N[C@H]3CSSC[C@H](NC1=O)C(=O)N[C@@H]([C@@H](C)O)C(=O)NCC(=O)N[C@H](C(=O)N[C@@H](Cc1ccc(O)cc1)C(=O)O)CSSC[C@H](NC(=O)[C@H](Cc1ccc(O)cc1)NC(=O)[C@H](CCC(=O)O)NC3=O)C(=O)N2` (H-CCEYCCNPACTGCY-OH; disulfide 1-6, 2-10, 5-13), the Potency result in experiment [1], in experiment [2], in experiment [3] and in experiment [4] was “inactive” in each case. The activity change, negative = inhibition in experiment [5] was -24.4% [at 27.1 µM].
Regarding `NCCC[C@H](NC(=O)[C@@H]1CCCN1C(=O)[C@@H]1CSSC[C@H](N)C(=O)N[C@@H](Cc2ccc(O)cc2)C(=O)N[C@@H](Cc2ccccc2)C(=O)N[C@@H](CCC(N)=O)C(=O)N[C@@H](CC(N)=O)C(=O)N1)C(=O)NCC(N)=O`, the Potency result in experiment [1], in experiment [2], in experiment [3] and in experiment [4] was “inactive” each time. Further, the activity change, negative = inhibition in experiment [5] is -24.3%.
Consider `C[N+]1(C)CCN(CC(O)(c2ccccc2)C2CCCCC2)CC1` (stereo not given), for which the Potency entry in experiment [1], in experiment [2], in experiment [3] and in experiment [4] was “inactive” each time.
As for `CC#CCC(C)[C@H](O)/C=C/[C@@H]1[C@H]2C/C(=C/CCCC(=O)O)C[C@H]2C[C@H]1O` (stereo not given in full), the Potency result in experiment [1], in experiment [2], in experiment [3] and in experiment [4] was “inactive” each time.
For `CC(C)(C)NC(=O)N[C@H](C(=O)N1C[C@H]2[C@@H]([C@H]1C(=O)NC(CC1CCC1)C(=O)C(N)=O)C2(C)C)C(C)(C)C` (stereo not given in full), the Potency result in experiment [1], in experiment [2], in experiment [3] and in experiment [4] was “inactive” throughout.
For `C=Cc1c(C)c2cc3nc(c(CC(=O)N[C@@H](CC(=O)O)C(=O)O)c4nc(cc5[nH]c(cc1[nH]2)c(C)c5CC)C(C)=C4C(=O)O)[C@@H](CCC(=O)O)[C@@H]3C`, the Potency entry in experiment [1], in experiment [2], in experiment [3] and in experiment [4] was “inactive” in each case.
Take `CC[C@H]1OC(=O)C[C@@H](O)[C@H](C)[C@@H](O[C@@H]2O[C@H](C)[C@@H](O)[C@H](N(C)C)[C@H]2O)[C@@H](CCN2C[C@H](C)C[C@H](C)C2)C[C@@H](C)C(=O)/C=C/C(C)=C/[C@@H]1CO[C@@H]1O[C@H](C)[C@@H](O)[C@@H](OC)[C@H]1OC`: the Potency entry in experiment [1], in experiment [2], in experiment [3] and in experiment [4] was “inactive” each time.
For the compound `O=P(O)(O)OC(CO)CO`, the Potency result in experiment [1], in experiment [2], in experiment [3] and in experiment [4] was “inactive” throughout.
`COc1ccc2c(=O)c(C)c(-c3ccccc3)oc2c1CN(C)C`: the Potency result in experiment [1], in experiment [2], in experiment [3] and in experiment [4] was “inactive” in each case.
For `CC1=C(C(=O)O)N2C(=O)[C@@H](NC(=O)[C@H](N)C3=CCC=CC3)[C@@H]2SC1`, the Potency result in experiment [1], in experiment [2], in experiment [3] and in experiment [4] was “inactive” throughout. In addition, in experiment [5], the activity change, negative = inhibition is -32.9%.
For the compound `[Mn].[O]=[Mn][OH].[O]=[Mn][OH]`, the Potency entry in experiment [1], in experiment [2], in experiment [3] and in experiment [4] was “inactive” throughout.
Take `Cc1[nH]cnc1C[C@H]1CCc2c(C)c3ccccc3n2C1=O`: the Potency result in experiment [1], in experiment [2], in experiment [3] and in experiment [4] was “inactive” each time. Further, the activity change, negative = inhibition in experiment [5] was -26.5%.
In the case of `COC(=O)[C@@H](N)CS`, the Potency result in experiment [1], in experiment [2], in experiment [3] and in experiment [4] was “inactive” in each case.
On to `COc1ccc(-c2c(Cl)ncn2-c2ccc(S(N)(=O)=O)cc2)cc1F`, for which the Potency entry in experiment [1], in experiment [2], in experiment [3] and in experiment [4] was “inactive” in each case.
Take `NC(=O)C1(N2CCCCC2)CCN(CCCN2c3ccccc3CCc3ccccc32)CC1`: the Potency in experiment [1] was 28.2 µM (active); in experiment [2], 8.91 µM (active); in experiment [4], 31.6 µM (active). Further, in experiment [3], the Potency entry was “inactive”.
Turning to `CC(=O)OCC1=C(C(=O)O)N2C(=O)[C@@H](NC(=O)[C@H](N)c3ccccc3)[C@H]2SC1`, the Potency result in experiment [1], in experiment [2], in experiment [3] and in experiment [4] was “inactive” in each case.
On to `CO/N=C(\C(=O)N[C@@H]1C(=O)N2C(C(=O)OCOC(=O)C(C)(C)C)=C(/C=C\c3scnc3C)CS[C@H]12)c1csc(N)n1`, for which the Potency entry in experiment [1], in experiment [2], in experiment [3] and in experiment [4] was “inactive” in each case.
For the compound `COc1ccc(CNCC(O)COc2ccc3[nH]c(=O)ccc3c2)cc1OC` (stereo not given), the Potency entry in experiment [1], in experiment [2], in experiment [3] and in experiment [4] was “inactive” in each case.
Consider `O=C(O)c1cc(O)c2c(c1)[C@H]([C@H]1c3cc(C(=O)O)cc(O)c3C(=O)c3c(O[C@@H]4O[C@H](CO)[C@@H](O)[C@H](O)[C@H]4O)cccc31)c1cccc(O[C@@H]3O[C@H](CO)[C@@H](O)[C@H](O)[C@H]3O)c1C2=O`, for which the Potency result in experiment [1], in experiment [2], in experiment [3] and in experiment [4] was “inactive” throughout.
For the compound `Cc1oc(-c2ccccc2)nc1CCOc1ccc(CC2C(=O)NOC2=O)cc1` (stereo not given), the Potency result in experiment [1], in experiment [2], in experiment [3] and in experiment [4] was “inactive” throughout. In experiment [5], the activity change, negative = inhibition is -23.4%.
Regarding `Cc1ccc([C@@H]2O[C@H](CO)[C@@H](O)[C@H](O)[C@H]2O)cc1Cc1ccc(-c2ccc(F)cc2)s1`, the Potency result in experiment [1], in experiment [2], in experiment [3] and in experiment [4] was “inactive” throughout. Besides, the Potency in experiment [5] is 17.8 µM (active).
